PLAP activator: human PLAP activation; P05187; purified PLAP enzyme, luminescent substrate read-out; hits give high values; activation fold at 20 µM; 96,000 tested, 1.2% active; AID 696; in the data active = activation fold above about 2
CYP2C9 inhib: human CYP2C9 inhibition; P11712; CYP2C9 Supersomes, luciferin-H conversion, luminescence; inhibition, % at 5 µM; 96,000 tested, 20% active; AID 777;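 active = blocking of liver enzyme CYP2C9 beyond about 50% at 5 µM, limit read from the data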
CYP2C9 activ: increases human cytochrome P450 2C9 activity. recombinant CYP2C9, luciferin-H conversion, luminescence; hits give high values; factor 1 = untreated enzyme, 0 = blocked. activation factor at 5 µM. 96,000 tested, 1.4% active. AID 1024;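 active = activation factor of 2 or more for CYP2C9 at a 5 µM dose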
CYP2C19 activ: cytochrome P450 2C19 (human) activation; 96,000 tested, under 10 active; activation factor at 5 µM; recombinant CYP2C19, luciferin-H EGE luminescence; hits give high values; 0 = fully inhibited enzyme, 1 = untreated enzyme;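 active = activation factor of at least 2 at 5 µM in the primary screen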
Target sequence (P33261 whole entry, looked up): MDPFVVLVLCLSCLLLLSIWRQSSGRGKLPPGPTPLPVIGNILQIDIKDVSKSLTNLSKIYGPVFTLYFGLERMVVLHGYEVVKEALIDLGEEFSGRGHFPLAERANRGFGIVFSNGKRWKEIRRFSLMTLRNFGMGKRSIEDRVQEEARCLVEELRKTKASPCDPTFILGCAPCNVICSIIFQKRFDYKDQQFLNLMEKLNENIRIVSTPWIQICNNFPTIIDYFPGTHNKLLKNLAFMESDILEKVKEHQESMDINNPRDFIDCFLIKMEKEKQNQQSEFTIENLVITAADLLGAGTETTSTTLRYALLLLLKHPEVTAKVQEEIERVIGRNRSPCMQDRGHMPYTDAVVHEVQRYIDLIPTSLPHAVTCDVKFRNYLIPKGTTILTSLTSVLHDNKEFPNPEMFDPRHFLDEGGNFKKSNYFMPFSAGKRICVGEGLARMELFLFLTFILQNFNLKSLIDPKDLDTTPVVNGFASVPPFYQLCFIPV
CYP2C19 inhib: blocks human cytochrome P450 2C19 | inhibition, % at 5 µM | 96,000 tested, 21% active | AID 778 | CYP2C19 Supersomes, luciferin-H EGE luminescence, 30 min | P33261;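 active = CYP2C19 inhibition above a set limit at 5 µM in the primary screen, cut at about 50% in these data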
Of the large screens only hits and unclear results are named; the others gave an inactive call. Hits are enriched below; roughly 31% of the tested compounds scored in any of these assays.

COc1cc(OC)cc(C(=O)NC(=S)NCCc2ccccc2)c1	CYP2C9 inhib 51
CCOC(=O)CSC1=C(C#N)C(c2sccc2C)C(C(C)=O)=C(C)N1 (stereo not drawn)	CYP2C9 inhib 73, CYP2C19 inhib 65
COc1cc(Cl)c(S(=O)(=O)NCc2cccnc2)cc1Cl	CYP2C19 inhib 85
N#C/C(=C\c1cccc(Oc2ccc(C(F)(F)F)cc2[N+](=O)[O-])c1)c1nc2ccccc2[nH]1	none
c1ccc2c(c1)nc1n2C2(N3CCOCC3)CCCC2C1N1CCOCC1 (stereo not drawn)	CYP2C9 inhib 99
COc1ccc(OCC(=O)Nc2cccc(NC(=O)COc3ccc(OC)cc3)n2)cc1	CYP2C9 inhib 72
COc1ccc(NS(=O)(=O)c2ccc(O)c(C(=O)OCC(=O)N3CC(C)OC(C)C3)c2)cc1 (stereo not drawn)	CYP2C9 inhib 81.5, CYP2C19 inhib 70.8
c1ccc2nc3c(cc2c1)CCCCCC3	CYP2C19 inhib 66
Cc1nc(SCC(=O)NCc2ccco2)nc(C)c1C	none
COc1ccc(NC(=O)N(Cc2cc3cc(OC)ccc3[nH]c2=O)CC2CCCO2)cc1 (stereo not drawn)	none
COc1ccccc1N1CCN(C(CNS(=O)(=O)c2cccs2)c2cccnc2)CC1 (stereo not drawn)	CYP2C19 inhib 57
Cc1ccccc1C(=O)Nc1cccc(NC(=O)Cn2cnc3c(=O)n(C)c(=O)n(C)c32)c1	CYP2C9 inhib 59
N#Cc1nc(Cc2cccc3ccccc23)oc1NCCCn1ccnc1	CYP2C9 inhib 97, CYP2C19 inhib 98
CCCNC(=S)Nc1ccc(Nc2ccccc2)cc1	none
CC(C)C(NS(=O)(=O)c1cccc2nsnc12)C(=O)N1CCc2ccccc2C1 (stereo not drawn)	none
CCc1ccc(NC(=O)Cn2nc(C(F)(F)F)c3c2CCC3)cc1	none (no result: CYP2C9 inhib, CYP2C9 activ, CYP2C19 activ, CYP2C19 inhib)
Nc1nonc1C(=O)NCCNC(=O)c1cccs1	none
CCOC(=O)C1=C(C)OC(N)=C(C#N)C1C1CCCCC1 (stereo not drawn)	CYP2C19 inhib 84
O=C1/C(=C\c2ccc3c(c2)OCO3)CCC/C1=C/c1ccc2c(c1)OCO2	none
Cc1ccccc1NC(=S)N(C)Cc1cccs1	CYP2C19 inhib 75
O=C(N/N=C/C=C/c1ccccc1)c1cnccn1	none
CCOC(=O)c1[nH]c2cc3c(cc2c1CCCN1C(=O)c2ccccc2C1=O)OCCO3	none
COc1ccc(S(=O)(=O)Nc2cccc(Cl)c2)cc1OC	CYP2C19 inhib 92.6
Cc1ccc(-c2cc(C(=O)N3CCCc4ccccc43)c3ccccc3n2)cc1	CYP2C9 inhib 93, CYP2C19 inhib 71
O=C(c1noc2c1CCCC2)N1CCN(c2ccc(F)cc2)CC1	none
O=C1OCCC1Sc1nnc(-c2ccc3c(c2)OCO3)n1-c1ccccc1 (stereo not drawn)	none
O=C(CCCCCn1c(=O)[nH]c2ccsc2c1=O)N1CCN(C2CCCCC2)CC1	CYP2C9 inhib 72, CYP2C19 inhib 56
Cc1cc(Oc2nnnn2-c2ccccc2)ccc1Cl	CYP2C9 inhib 61, CYP2C19 inhib 58
O=C(CCCCn1c(=O)[nH]c2ccccc2c1=O)N1CCN(c2cccc(C(F)(F)F)c2)CC1	CYP2C19 inhib 62
Cc1noc(C)c1COC(=O)c1cccc(S(=O)(=O)N2c3ccccc3CC2C)c1 (stereo not drawn)	CYP2C9 inhib 80, CYP2C19 inhib 59
CCC(NC(=S)NCc1ccccc1)C(=O)O (stereo not drawn)	CYP2C19 inhib 54.5
Cc1oc(/N=C/c2ccc(Cl)cc2Cl)c(C#N)c1C	CYP2C19 inhib 71
O=C(Cn1c(=O)sc2ccccc21)N1CCOCC1	none
Cc1ccc(-n2nc(C(=O)O)cc2-c2ccccc2)cc1	none
Cc1[nH]nc2c1C(c1ccc(OC(=O)c3ccco3)cc1)C(C#N)=C(N)O2 (stereo not drawn)	CYP2C9 inhib 58
CC(C)CC(C(=O)Nc1oc(-c2ccco2)c(-c2ccco2)c1C#N)N1C(=O)c2ccccc2C1=O (stereo not drawn)	CYP2C9 inhib 97.8, CYP2C19 inhib 69.4
OCCN1CCOCCN(CCO)CCOCC1	PLAP activator 2
O=C1C2C3CC(C(Br)C3Br)C2C(=O)N1c1ccccn1 (stereo not drawn)	CYP2C19 inhib 62.3
O=S(=O)(Nc1ncccc1O)c1ccc(Cl)cc1	CYP2C19 inhib 86.0
COc1cc(-c2nc3n(n2)C(c2cccc(OC)c2OC)C2=C(CCCC2=O)N3)cc(OC)c1OC (stereo not drawn)	none
Cc1ccc(NC(=S)NCCc2c[nH]c3ccccc23)cc1	CYP2C19 inhib 86
CC(C)CCn1cnc2c(NCc3ccccc3)ncnc21	none
Cc1cc(-c2ccccc2)nn1-c1nc2c(c(=O)[nH]c(=O)n2C)n1C	none
O=C(c1ccc(Cl)c(Cl)c1)N(Cc1ccco1)c1ccc(O)cc1	CYP2C9 inhib 98, CYP2C19 inhib 99
O=S(=O)(Nc1ccc2nc(-c3ccc(Br)o3)[nH]c2c1)c1ccccc1	CYP2C9 inhib 94, CYP2C19 inhib 91
O=C1c2cccnc2Nc2ccccc2N1CCCF	none
CC(C)n1c(C(O)c2ccc3c(c2)OCO3)nc2ccccc21 (stereo not drawn)	PLAP activator 2.4, CYP2C9 inhib 53, CYP2C19 inhib 98
O=C(Oc1cccc([N+](=O)[O-])c1)c1cc(-c2ccccc2)nc2ccccc12	none
NC(=O)CNC(=O)[C@@H]1CC2(CC(c3ccccc3)=NO2)CN1C(=O)c1ccc(Br)cc1 (stereo partly drawn)	none
Cc1cc(C(=O)NCc2ccccc2Br)no1	CYP2C19 inhib 70
CCCn1c(=O)c2ccccc2n2c(SCCOc3ccc(C)cc3)nnc12	none
CCc1ccc(N=CC23c4ccccc4C(c4ccccc42)C2C(=O)N(c4ccc(OC)cc4)C(=O)C23)cc1 (stereo not drawn)	none
COc1ccc(-n2c(Cn3c(=O)sc4ccccc43)nnc2SCC(=O)N2CCOCC2)cc1	none
Cc1[nH]c(=O)[nH]c(=O)c1S(=O)(=O)N1CCCC1	none
Cn1c(=O)c2c(nc(-n3ccnc3)n2Cc2ccc(Cl)cc2Cl)n(C)c1=O	CYP2C9 inhib 80, CYP2C19 inhib 60
COc1ccc(N2CCN(C(=O)COc3ccccc3)CC2)cc1	none
CCC(C)NS(=O)(=O)c1ccc(NS(C)(=O)=O)cc1 (stereo not drawn)	none
Cc1ccc(CNc2ccc3c(c2)OCO3)cc1	none
Cc1cc(-c2cccnc2)c(C#N)c(SCC#N)n1	none
Cc1ccc(NC(=O)CN(C)CC(=O)Nc2c(C)cccc2C)c(Br)c1	none
O=C(Cn1c(-c2cscn2)nc2ccccc21)Nc1ccc2ccccc2c1	CYP2C9 inhib 63
COc1ccc(CCn2c(N)c(C(=O)NCc3ccco3)c3nc4ccccc4nc32)cc1OC	CYP2C9 inhib 56, CYP2C19 inhib 77
O=C(NCc1ccco1)C1CCN(C(=O)c2cc3sccc3n2Cc2ccc(Cl)cc2)CC1	CYP2C9 inhib 77, CYP2C19 inhib 65
COc1ccccc1N1CCN(C(=O)c2ccc(NC(C)=O)cc2)CC1	none
CC(=O)N1CCc2cc(S(=O)(=O)NCCN3CCC(C)CC3)ccc21	CYP2C19 inhib 50.8
Cc1ccc(C(=O)Nc2nc(C)c(C)s2)o1	none
OCCOCCNc1ncnc2sc(-c3ccccc3)cc12	PLAP activator 2.2, CYP2C9 inhib 59, CYP2C19 inhib 64
COc1ccccc1NC(=O)c1[nH]c(C)c(C(C)=O)c1C	CYP2C9 inhib 79

Assay outcomes as filed in PubChem BioAssay.
